PubChem BioAssay AID687016 (The Scripps Research Institute Molecular Screening Center, 2013)
Hit rate of the full screen: of about 370,000 compounds, about 2,800 (0.76%) were called active. Only a selection was taken, and actives are over-represented in it overall. A number with no mark means an inactive call. Cut-off read from the data, not from the text of the source: active = inhibition above about 21%; inactive = the rest.

target: E3 ubiquitin-protein ligase UHRF1 (Homo sapiens) (UniProt Q96T88); test: UHRF1 methylated DNA binding inhibitors, primary screen, counter-screen for MBD2 inhibitor project, biochemical, TR-FRET, human UHRF1, single concentration (AID 687016); settings: UHRF1 binding to methylated oligo, at 4.4 µM, active compounds read high;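 note: UHRF1 SRA domain binding a hemimethylated CpG hairpin DNA probe; 0% = median of test compound wells and 100% = reference inhibitor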
Sequence (Q96T88 whole entry, looked up, the tested form may be a part): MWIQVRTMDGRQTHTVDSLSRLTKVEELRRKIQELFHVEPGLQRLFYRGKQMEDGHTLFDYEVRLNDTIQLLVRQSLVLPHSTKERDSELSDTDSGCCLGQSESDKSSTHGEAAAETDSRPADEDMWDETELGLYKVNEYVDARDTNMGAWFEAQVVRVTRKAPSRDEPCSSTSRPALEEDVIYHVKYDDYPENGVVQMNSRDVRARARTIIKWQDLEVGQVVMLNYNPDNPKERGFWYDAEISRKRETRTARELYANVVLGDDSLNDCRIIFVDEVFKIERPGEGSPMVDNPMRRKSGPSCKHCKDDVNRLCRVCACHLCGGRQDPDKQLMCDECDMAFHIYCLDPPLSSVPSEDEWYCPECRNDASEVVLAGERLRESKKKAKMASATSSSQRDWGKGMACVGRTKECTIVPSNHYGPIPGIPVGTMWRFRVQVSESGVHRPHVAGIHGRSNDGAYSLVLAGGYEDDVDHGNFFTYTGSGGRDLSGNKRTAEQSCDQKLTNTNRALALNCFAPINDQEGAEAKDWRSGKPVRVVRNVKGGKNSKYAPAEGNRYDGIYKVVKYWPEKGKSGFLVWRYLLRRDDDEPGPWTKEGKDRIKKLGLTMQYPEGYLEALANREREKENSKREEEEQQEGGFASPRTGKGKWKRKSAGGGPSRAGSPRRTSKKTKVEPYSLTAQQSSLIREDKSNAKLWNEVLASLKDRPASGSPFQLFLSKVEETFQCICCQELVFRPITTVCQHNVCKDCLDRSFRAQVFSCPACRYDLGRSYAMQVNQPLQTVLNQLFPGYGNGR

Point of comparison: COc1ccc(-n2c(SCC(=O)NC3CCCC3)nnc2-c2ccncc2)cc1, inhibition 0.14%. Against it:
- CC(C)(C)c1ccc(CSc2nnc(-c3cccs3)o2)cc1 — lower, -2.34%
- O=C(NCCC1=CCCCC1)C1CCN(S(=O)(=O)c2ccc(Cl)s2)CC1 — lower, -0.71%
- O=C(OC12CCCN(C1)/C(=C/c1ccccc1)C2)c1ccco1 (configuration not stated) — higher, 3.41%
- C=CCN1[C@@H](Cc2ccccc2)COc2cccc(N3CCSCC3)c2S1(=O)=O — lower, -0.98%
- CC1(C)C(=O)Nc2ccccc2N1C(=O)COC(=O)Cn1cnc2ccccc2c1=O — higher, 1.64%
- CNS(=O)(=O)c1cccc(C(=O)OCC(=O)N2c3ccccc3NC(=O)C2(C)C)c1 — higher, 5.39%
- COc1ccnc(C(=O)N2CCC(Oc3cccnc3)CC2)c1 — lower, -0.76%
- O=C1CC(c2ccc3c(c2)OCO3)N=C2N(CC3CC3)C/C(=C/c3ccccc3)N12 (configuration not stated) — lower, -0.7%
- Cc1cc(=O)[nH]c(SCC(=O)Nc2ccc(F)cc2F)n1 — lower, -1.2%
- CC(=O)C1=C(C)NC(=O)NC1c1ccc2c(c1)OCO2 (configuration not stated) — lower, 0.08%
- COCCOC(=O)C1=C(C)NC(=O)NC1c1cc2c(cc1Br)OCO2 (configuration not stated) — higher, 0.79%
- CC(CCN1CCC(C(O)(c2ccccc2)c2ccccc2)CC1)Oc1ccc(C(F)(F)F)cc1 (configuration not stated) — higher, 1.26%
- O=C(CCS(=O)(=O)c1ccccc1)Nc1ccc(Cl)c(Cl)c1 — higher, 3.31%
- COC(=O)[C@]12C[C@H](CC(=O)NCC34CC5CC(CC(C5)C3)C4)C(=O)N(Cc3ccc(Cl)cc3Cl)C1=C[C@H](COCc1ccccc1)O[C@@H]2C — lower, -0.14%
- CCOC(=O)c1ccc2[nH]c(C)c(CN3CCN(C)CC3)c(=O)c2c1 — lower, -2.6%
- CN(C)CCn1c(=S)[nH]c2ccc(Cl)cc2c1=O — lower, -4.42%
- O=C(OC12CCCN(C1)/C(=C/c1cccnc1)C2)C1CCCC1 (configuration not stated) — lower, -1.46%
- CCc1ccccc1NC(=O)CSc1nnc(-c2cccs2)o1 — higher, 1.37%
- COc1ccc(-c2nnc(SCC(=O)c3ccc4c(c3)OCCO4)o2)cc1 — lower, -0.81%
- COC(=O)[C@]12C[C@H](CC(=O)N3CCOCC3)C(=O)N(Cc3ccc(Cl)cc3Cl)C1=C[C@H](COCc1ccccc1)O[C@@H]2C — higher, 0.29%
- CCC(C)C(=O)Nc1cc([N+](=O)[O-])ccc1Cl (configuration not stated) — lower, -0.24%
- O=C(NCc1ccco1)c1ccc([N+](=O)[O-])cc1Cl — higher, 2.58%
- CCC(=O)OCCCN1C(=O)CCC12CCC(c1ccccc1)CC2 (configuration not stated) — lower, -3.69%
- COc1ccc(Cn2ccc3ccc(-c4ccc5ccn(Cc6ccccc6C)c5c4)cc32)cc1 — lower, -0.92%
- CC(C)N1CCCCC(NC(=O)c2ccc3ccccc3c2)C1=O (configuration not stated) — lower, -2.66%
- O=C(c1c[nH]c2ccccc12)N1CCC(Oc2cccnc2)CC1 — lower, -3.48%
- COC(=O)[C@H](C(C)C)N1CCc2nnn(Cc3ccc(C)cc3)c2-c2ccccc2S1(=O)=O — lower, -0.67%
- C=CCN1C(=O)[C@@H](CC(=O)NCCCCc2ccccc2)[C@]2(C(=O)OCC)CCCCC/C=C/12 — lower, -1.86%
- CC(=O)N1CCCN(C2=Nc3ccccc3Sc3ccccc32)CC1 — higher, 11.8%
- Cc1ccnc(SC2CC(=O)N(c3ccccc3)C2=O)n1 (configuration not stated) — lower, -0.14%
- Cc1ccc(NC(=O)Cn2sc3ccccc3c2=O)cc1 — lower, -0.79%
- COc1ccc(CN2C/C(=C/c3ccccc3)N3C(=O)C[C@@H](c4ccccc4)N=C23)c(OC)c1 — lower, -0.02%
- COc1ccc(/C=C2\CC3(OC(C)=O)CCCN2C3)cc1 (configuration not stated) — lower, -2.63%
- C=CCN1C(C(=O)OC)CN(Cc2cn(Cc3ccccc3)nn2)CCS1(=O)=O (configuration not stated) — higher, 15.8%
- O=C(NCCCc1ccccc1)C(=O)c1c[nH]c2ccccc12 — lower, -1.59%
- O=C(CNC(=O)c1ccccc1F)OCC(=O)c1c[nH]c2ccccc12 — lower, -1.49%
- Clc1ccc(-n2c(COc3ccccc3)nnc2SCc2nc3ccccc3[nH]2)cc1 — lower, -1.31%
- C[C@@H](NC(=O)c1ccccc1OCC(=O)Nc1ccc(I)cc1)C(=O)N(C)Cc1ccccc1 — higher, 0.7%
- C=C1C(C(C)C)N(C)C2=NC(c3ccccc3)CC(=O)N12 (configuration not stated) — lower, -0.97%
- CC(C)CSc1nnc(-c2cccnc2)n1Cc1ccccc1 — lower, -0.61%
- Cc1ccc(NC(=O)Cc2cccc(F)c2)c(S(=O)(=O)N2CCOCC2)c1 — higher, 0.9%
- O=C(Cn1ncc2c3ccccc3n(Cc3ccccc3)c2c1=O)NCCCN1CCOCC1 — higher, 0.46%
- O=C(Cn1ncc2c3ccccc3n(Cc3ccccc3)c2c1=O)NCc1ccccn1 — higher, 0.71%
- CCC(=O)c1c(CC)c2n3c1=CC[C@H]3CC(Br)C=2 (some centres not stated) — higher, 1.95%

In the case of Cc1ccc(Cc2cnc(N)s2)o1, the inhibition was 53.9% (active).
For Cc1ccc(OCCC(=O)OCC(=O)N2c3ccccc3NC(=O)C2(C)C)cc1, the inhibition was 24.6% (active).
In the case of O=c1ccc2c(-c3ccccc3S(=O)(=O)O)c3ccc(O)c(O)c3oc-2c1O, the inhibition was 82.5% (active).
CCOCCOC(=O)C1=C(C)NC(=O)NC1c1ccc2c(c1)OCO2 (configuration not stated) was tested, and the inhibition was 31.3% (active).
In the case of CCCCN(C)Cc1c(C)[nH]c2ccc(Cl)cc2c1=O, the inhibition was 27% (active).
COc1ccc(-n2c(C)cc(C(=O)CSc3nnc(-c4cccs4)o3)c2C)cc1 was tested, and the inhibition was 23.6% (active).
For CC(C)C(=O)Nc1cccc(NC(=O)c2ccc([N+](=O)[O-])cc2Cl)c1, the inhibition was 23.4% (active).
For COc1ccc2[nH]c3c(C)c4cc[n+](C)cc4c(C)c3c2c1, the inhibition was 92.9% (active).
For Cc1ccnc(-n2sc3ccccc3c2=O)n1, the inhibition was 21.5% (active).
With C[N+](C)(C)CCNC(=O)c1c[nH]c2ccccc12 the inhibition was 21.1% (active).
For COc1ccc2c(c1)c(=Cc1ccc(N(C)C)cc1)c1cc(-c3ccccc3)[n+](C)n12, the inhibition was 57.8% (active).
With Cc1ccccc1Cn1c2ccccc2c2cnn(CC(=O)NCc3ccco3)c(=O)c21 the inhibition was 22.5% (active).
